Measurements as given in PubChem BioAssay AID1508625 (Wald Lab, School of Medicine, Case Western Reserve …, 2021).

Test: enhancers of NK cell killing of ovarian tumor cells, primary screen, imaging, OVCAR3, primary NK cells, calcein-AM imaging (AID 1508625);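 also: compound given to NK cells 16 h before adding targets at 1.5 to 1 ratio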
Settings: OVCAR3 lysis by primary NK cells, at 5 µM; z-score: measured here: robust Z-score, single-point normalisation

SMILES | corrected activity, negative = more killing | z-score
COc1ccc(-c2cc(C(=O)NN=Cc3ccncc3)[nH]n2)cc1 | 2.36% | 1.03
Cc1ccc(NC(=O)CSc2nc3c([nH]c4ccccc43)c(=O)n2-c2ccc(F)cc2)cc1 | -5.11% | -1.27
Cc1nn2c(N)cc(-c3ccccc3)nc2c1-c1ccccc1 | -0.835% | -0.365
CCOc1ccc(S(=O)(=O)Nc2ccc(Cl)cc2)c2cccnc12 | -3.11% | -0.989
CC(=O)NCCNC(=O)c1ccc(Cn2c(=S)[nH]c3cc4c(cc3c2=O)OCO4)cc1 | -3.96% | -1.05
COc1ccc(CN2C(=O)c3ccccc3C2C(=O)NCCCN2CC(C)CC(C)C2)cc1 (centres undefined) | -3.06% | -0.869
CC1CCC2C(=O)N(c3ccc(NCCc4ccccn4)c([N+](=O)[O-])c3)C(=O)C2C1 (centres undefined) | -4.66% | -1.69
COc1cccc(-n2c(SCC(=O)Nc3ccccc3F)nc3c([nH]c4ccccc43)c2=O)c1 | -10.8% | -2.69
COCCNC(=O)c1cc2cc3ccc(Cl)cc3nc2o1 | -3.66% | -0.897
Cc1ccc(-n2c(SCC(=O)Nc3cccc(F)c3)nc3c(c2=O)SCC3)cc1 | -3.47% | -0.864
COc1ccc(-c2nocc2C(N)=O)cc1OC | -3.72% | -1.63
COc1cc(NC(=O)c2cccs2)ccc1NC(=O)c1ccccc1Cl | -4.46% | -2.48
O=C(CCCCCn1c(=S)[nH]c2cc3c(cc2c1=O)OCO3)N1CCN(c2ccc(Cl)cc2)CC1 | -2.25% | -0.597
CCc1ccccc1-n1cnc2cc(C(=O)NCc3ccc(C)cc3)ccc21 | -4.47% | -1.2
O=C(Nc1ccc(Br)cc1)c1ccccc1I | -1.25% | -0.444
Cc1ccc(S(=O)(=O)NCc2cc(-c3nn(C)c(=O)c4ccccc34)ccc2C)cc1 | -2.25% | -0.924
CCOc1ccc(NC(=O)c2c(NCc3ccncc3)sc3c2CCCCC3)cc1 | -0.239% | -0.0869
COC(=O)c1sc(N2C(=O)C(=O)C(=C(O)c3ccc(Cl)cc3)C2c2ccc(C)cc2)nc1C (centres undefined) | -3.82% | -1.66
Cc1cc(Br)ccc1NC(=O)CCNC(=O)Cn1cnc2sc3c(c2c1=O)CCCC3 | -0.281% | -0.0893
Cc1ccc(-c2coc3c(C)c4oc(=O)c5c(c4cc23)CCC5)cc1 | -5.02% | -1.5
COC(=O)c1ccc(-n2nnnc2SCC(=O)Nc2ccc(F)cc2)cc1 | -6.69% | -2
O=C(c1ccc(COCC(F)(F)F)o1)N1CCCCCC1 | -2.9% | -1.19
COc1ccc(OC)c(C2NC(=S)NC(C)=C2C(=O)Nc2ccccc2)c1 (centres undefined) | -2.97% | -0.92
CCCCOc1ccc(C(=O)N2N=C(C)CC2(O)C(F)(F)F)cc1 (centres undefined) | -6.48% | -2.66
CCc1ccc(-n2c(CCC(=O)O)ccc2-c2ccc(F)cc2)cc1 | -1.11% | -0.331
CC(C)C(NC(=O)C12CC3CC(CC(C3)C1)C2)C(=O)NC1=NCCS1 (centres undefined) | 1.64% | 0.711
COc1cc2c(cc1NC(=O)Nc1cc3oc4ccccc4c3cc1OC)oc1ccccc12 | -6.21% | -1.85
